This note sets out measurements from PubChem BioAssay AID2577 (National Center for Advancing Translational Sciences (NCATS), 2010).

Unmarked numbers belong to inactive results. Calls come from the whole dose curve; as a rule, active = well fitted curve in the direction sought with a large enough effect; inactive = no such curve, though single readings can be large or run the other way.

The target of this assay is Lysosomal alpha-glucosidase (Homo sapiens) (UniProt P10253). Nature of the assay: qHTS Assay for Inhibitors and Activators of N370S glucocerebrosidase as a Potential Chaperone Treatment of Gaucher Disease: Alpha-Glucosidase Counterscreen. To be noted: purified human alpha-glucosidase, 4MU-alpha-glucoside fluorescence. The source says: NIH Chemical Genomics Center [NCGC] NIH Molecular Libraries Probe Production Centers Network [MLPCN] MLPCN Grant: MH086442-01 Assay Submitter (PI): Wei Zheng Glucocerebrosidase (GC) catalyzes the hydrolysis of beta-glucocerebroside to glucose and ceramide in lysosomes. Mutations in the glucocerebrosidase gene result in Gaucher disease, an autosomal recessive lysosomal storage disorder. Many of the mutations encountered in patients with Gaucher disease are missense alterations that may cause misfolding, decreased stability and/or mistrafficking of this lysosomal protein. […] These inhibitors include iminosugar analogs and three non-iminosugar inhibitors identified from a previous HTS of 62,000 compounds with the wild type recombinant enzyme. However, the enhancement of enzyme activity by the chaperone action of an enzyme inhibitor must be balanced against the direct inhibition of the enzyme. An enzyme activator could also function as a chaperone by binding to the enzyme and helping to correct its misfolding and mistrafficking. While activators for GC have not yet been identified, they may have better therapeutic potential than inhibitors. Therefore the discovery and development of chemical activators may provide a new strategy for the chaperone therapy. To characterize compound selectivity, selected hits from the primary screen were screened against purified alpha-glucosidase, a related sugar hydrolase. Alpha-glucosidase is responsible for hydrolysis of terminal, non-reducing 1,4-linked alpha-D-glucose residues with release of alpha-D-glucose.
NCGC Assay Protocol Summary: This is a fluorogenic enzyme assay with 4-methylumbelliferyl-alpha-D-[…] as the substrate and human alpha-glucosidase as the enzyme preparation. Upon the hydrolysis of this fluorogenic substrate, the resulting product, 1. 4-methyllumbelliferone, can be excited at 365 nm and emits at 440 nm which can be detected by a standard fluorescence plate reader. Data were normalized to the controls for basal activity (without enzyme) and 100% activity (with enzyme). The AC50 values were determined from concentration-response data modeled with the standard Hill equation. Assay buffer: 50 mM citric acid (titrated with potassium phosphate to pH 5.0), 0.005% Tween-20, pH 5.0. (pH 5.0 is an optimal condition for this enzyme assay) 1536-well assay protocol for the human alpha-glucosidase: (1) Add 2 ul/well of enzyme (4 nM final) (2) Add 23 nL compounds in DMSO solution. The final titration was 0.7 nM to 77 uM. (3) Add 1 ul of substrate (400 uM final) (4) Incubate at room temperature for 20 min. (5) Add 2 ul stop solution (1M NaOH and 1M Glycine mixture, pH 10) (6) Detect the assay plate in a ViewLux plate reader (PerkinElmer) with Ex=365 nm and Em=440nm. Keywords: Alpha-glucosidase, Pompe Disease, pharmacological chaperone, chaperone therapy, high throughput screening, alpha-glucosidase inhibitor, MLSMR, MLSCN, NIH Roadmap, qHTS and NCGC
Background: Quantitative high-throughput screening tests each substance at several concentrations.
For `O=S(=O)(c1cccc(C(F)(F)F)c1)N1CCN(c2nc(-c3ccccc3)nc3ccccc23)CC1`, the max response is -12.7%.
As for `O=S(=O)(c1ccc(Cl)cc1)N1CCN(c2nc(-c3ccccc3)nc3ccccc23)CC1`, the max response was -10.6%.
On to `O=S(=O)(c1ccc(Cl)cc1)N1CCN(c2nc(-c3cccs3)nc3ccccc23)CC1`, for which the max response was -6.67%.
As for `CCOC(=O)c1ccc(S(=O)(=O)N2CCN(c3nc(-c4ccccc4)nc4ccccc34)CC2)cc1`, the max response is -5.28%.
For the molecule `N#Cc1ccccc1S(=O)(=O)N1CCN(c2nc(-c3ccccc3)nc3ccccc23)CC1`, the max response is -12.3%.
Take `S=C(NCCCc1cnc[nH]1)NCCCN(Cc1ccc(Cl)c(Cl)c1)c1ccc(Br)cn1`: the max response is -4.15%.
`O=[N+]([O-])c1ccc(S(=O)(=O)N2CCN(c3nc(-c4cccs4)nc4ccccc34)CC2)cc1`: the max response is -5.9%.
For `O=S(=O)(c1ccc2ccccc2c1)N1CCN(c2nc(-c3cccs3)nc3ccccc23)CC1`, the max response is -7.23%.
In the case of `O=S(=O)(c1ccc(Cl)cc1)N1CCN(c2nc(-c3cccc(Br)c3)nc3ccccc23)CC1` it was -4.16%; in that of `O=S(=O)(c1ccc(Br)cc1)N1CCN(c2nc(-c3cccs3)nc3ccccc23)CC1`, -4.2%.
As to `COc1ccc(-c2nc(N3CCN(S(=O)(=O)c4ccc(F)cc4)CC3)c3ccccc3n2)cc1`, the max response was -2.56%.
As to `O=S(=O)(c1ccc(C(F)(F)F)cc1)N1CCN(c2nc(-c3ccccc3)nc3ccccc23)CC1`, the max response is -6.24%.
`O=S(=O)(c1ccc(Br)cc1)N1CCN(c2nc(-c3ccccc3)nc3ccccc23)CC1`: the max response was -1.71%.
In the case of `CCOC(=O)c1ccc(S(=O)(=O)N2CCN(c3nc(-c4cccs4)nc4ccccc34)CC2)cc1` it was -8.25%.
As for `CC(C)(C)c1ccc(S(=O)(=O)N2CCN(c3nc(-c4ccccc4)nc4ccccc34)CC2)cc1`, the figure is -7.51%; as for `O=S(=O)(c1cccc(Br)c1)N1CCN(c2nc(-c3cccs3)nc3ccccc23)CC1`, -9.65%.
Consider `CC(=O)c1ccc(S(=O)(=O)N2CCN(c3nc(-c4cccs4)nc4ccccc34)CC2)cc1`, for which the max response is -5.52%.
In the case of `O=[N+]([O-])c1ccccc1S(=O)(=O)N1CCN(c2nc(-c3cccs3)nc3ccccc23)CC1` it was -3.63%.
Consider `O=S(=O)(c1cccc(Cl)c1)N1CCN(c2nc(-c3ccccc3)nc3ccccc23)CC1`, for which the max response is -3.54%.
`O=S(=O)(c1cccc(Cl)c1)N1CCN(c2nc(-c3cccs3)nc3ccccc23)CC1`: the max response was -11.5%.
In the case of `O=S(=O)(c1ccccc1Br)N1CCN(c2nc(-c3cccs3)nc3ccccc23)CC1` it was -2.87%.
As for `O=S(=O)(c1ccc2c(c1)OCCO2)N1CCN(c2nc(-c3ccccc3)nc3ccccc23)CC1`, the max response was -3.22%.
In the case of `O=S(=O)(c1ccccc1Cl)N1CCN(c2nc(-c3cccs3)nc3ccccc23)CC1`, the max response was -12.9%.
As for `CCOc1ccc(S(=O)(=O)N2CCN(c3nc(-c4ccccc4)nc4ccccc34)CC2)cc1`, the max response is -10.9%.
Turning to `COc1ccc(S(=O)(=O)N2CCN(c3nc(-c4cccs4)nc4ccccc34)CC2)cc1OC`, the max response was -12%.
Consider `O=S(=O)(c1ccc(OC(F)(F)F)cc1)N1CCN(c2nc(-c3cccs3)nc3ccccc23)CC1`, for which the max response was -3.54%.
For the molecule `O=[N+]([O-])c1ccccc1S(=O)(=O)N1CCN(c2nc(-c3ccccc3)nc3ccccc23)CC1`, the max response is -3%.
In the case of `O=S(=O)(c1ccc2c(c1)CCC2)N1CCN(c2nc(-c3ccccc3)nc3ccccc23)CC1`, the max response is -9.75%.
`O=S(=O)(c1ccccc1Br)N1CCN(c2nc(-c3ccccc3)nc3ccccc23)CC1`: the max response is -18.6%.
As for `O=S(=O)(c1ccc(C(F)(F)F)cc1)N1CCN(c2nc(-c3cccs3)nc3ccccc23)CC1`, the max response is -11.2%.
